# Assay results: PubChem BioAssay (NCI)
# Compounds without any hit were thinned out: in the full panel of roughly 83,000, 20% have a hit.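 Values shown are percent growth following 48 h exposure of cells in 96-well plates to a single concentration of compound; below 10 was considered active.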 Unmarked numbers belong to inactive results. The source made the active and inactive calls.
# Tests used:
# Assay in all cases: NCI-60 one-dose screen, 48 h (100 = growth as untreated, 0 = no growth, -100 = all killed)
# Details in all cases: 10 µM unless noted
# SR leukemia = tested on: SR leukemia
# RPMI-8226 leukemia = tested on: RPMI-8226 leukemia
# OVCAR-8 ovarian = tested on: OVCAR-8 ovarian
# OVCAR-5 ovarian = tested on: OVCAR-5 ovarian
# OVCAR-4 ovarian = tested on: OVCAR-4 ovarian
# SK-OV-3 ovarian = tested on: SK-OV-3 ovarian
# IGROV1 ovarian = tested on: IGROV1 ovarian
# OVCAR-3 ovarian = tested on: OVCAR-3 ovarian
# HS 578T breast = tested on: HS 578T breast
# NCI/ADR-RES ovarian = tested on: NCI/ADR-RES ovarian
SMILES,growth (SR leukemia),growth (RPMI-8226 leukemia),growth (OVCAR-8 ovarian),growth (OVCAR-5 ovarian),growth (OVCAR-4 ovarian),growth (SK-OV-3 ovarian),growth (IGROV1 ovarian),growth (OVCAR-3 ovarian),growth (HS 578T breast),growth (NCI/ADR-RES ovarian)
CC1(/C=C/c2ccc(-c3ccccc3)cc2)CCn2cnc3ncnc(c32)N1O (stereo not given),18.3%,21.3%,25.7%,47.9%,36.6%,19.8%,15.3%,37.2%,55.5%,3.15% (active)
CN(C)CCC(=O)C1CC1,97.3%,101%,106%,100%,108%,110%,92.3%,105%,111%,98.3%
O=c1cc(C(F)(F)F)c2cc(-c3cc4ccccc4c(=O)o3)c(O)cc2o1,85.5%,17.7%,87%,103%,64%,73.3%,92.6%,56.9%,79.5%,78.9%
O=C1C=CC2(O)OC/C(=C\c3ccccc3)C(O)=C2C1=O (stereo not given),6.55% (active),0.943% (active),8.41% (active),29.3%,30.4%,86.6%,-13% (active),11.7%,39%,16.7%
COc1ccc(C(=O)C/C(=C\c2ccc(O)c(OC)c2)C(=O)NN)cc1,26.9%,80.3%,80.7%,105%,101%,79.9%,82.6%,87.6%,101%,74.8%
CCCN(CCSSCCNc1nc(N(C)O)nc(N(C)O)n1)c1nc(N(C)O)nc(N(C)O)n1,129%,42.6%,70.9%,58%,55%,57.1%,83%,51.6%,131%,85.1%
CCOC(=O)c1cn2ncnc(Oc3ccc(NC(=O)NC4CC4)c(Cl)c3)c2c1C,77.5%,61.3%,98.6%,108%,53.2%,111%,87.6%,107%,100%,90.3%
O=c1oc2ccccc2cc1-c1nn(-c2ccccc2)cc1-c1nn[nH]n1,92.4%,100%,104%,93.2%,97.9%,99.8%,99.1%,114%,105%,102%
CC(=O)Nc1sc2c(c1-c1nc3ccccc3s1)CNC2,6% (active),19.1%,23.4%,41.8%,33.4%,15.9%,13.5%,36.3%,51.3%,23.2%
Cc1ccc(NC(=O)c2sc3nc(C)c(C(O)c4ccccc4)cc3c2N)cc1 (stereo not given),1.92% (active),5.22% (active),18.6%,34.6%,46.1%,14.7%,28.4%,5.7% (active),9.32% (active),7.94% (active)
N=C(N)c1ccc(-c2ccc(-c3ccccc3)o2)o1,-15% (active),9.58% (active),34.4%,72.8%,63.1%,45.9%,45.3%,17%,45.6%,36.3%
Clc1ccc(-c2cc(-c3ccccc3)nc(N3CCN(CCCNc4ccnc5cc(Cl)ccc45)CC3)n2)cc1,5.44% (active),4.72% (active),-47.5% (active),33.5%,9.85% (active),106%,-62.4% (active),-47.9% (active),-17.9% (active),36%
CNC(=O)c1cc(Oc2ccc3c(c2)sc2nc(-c4ccc(Cl)c(C(F)(F)F)c4)cn23)ccn1,41.6%,33.9%,52.5%,100%,65%,78%,86.3%,74.2%,80.3%,60.9%
Nc1nc(N)c2c(n1)NC(c1cccc(Nc3ccnc4cc(C(F)(F)F)ccc34)c1)CC(c1ccc3c(c1)OCO3)=N2 (stereo not given),1.91% (active),17%,73.4%,123%,85.9%,76.8%,73%,65.7%,66.9%,84.1%
Cc1ccc(S(=O)(=O)N2CCCN(c3nc(-c4ccccc4)nc4nc(-c5ccccc5)oc34)CC2)cc1,92.2%,89.6%,95.4%,105%,103%,107%,90.2%,114%,103%,102%
CSc1ccc(N2C(=N)C(=S)N(c3ccc(C)cc3)C2=O)cc1,80.3%,89%,96.1%,89%,96.4%,81.1%,103%,105%,96%,106%
COC1C(O)CC(OC2CC(OC3CC(O[C@@H]4C(=O)c5c(cc6cc(OC7CC(OC8CC(O)C(O)C(C)O8)C(O)C(C)O7)c(C)c(O)c6c5O)CC4[C@H](OC)C(=O)C(C)=O)OC(C)C3O)OC(C)C2O)OC1C (stereo not given in full),-5.46% (active),1.67% (active),4.01% (active),13.9%,10.7%,17.4%,13.6%,6.3% (active),10.8%,18.8%
CS(=O)/C(C#N)=C\C=C\c1cccc(Cl)c1 (stereo not given),6.39% (active),2.54% (active),26.3%,34.1%,34.7%,43.7%,23.4%,10.6%,43.2%,-44.1% (active)
COc1cc(/C=C/C(=O)N2CCN(C(=O)c3cc(OC)c(OC)c(OC)c3)CC2)ccc1OCCCOc1cc2c(cc1OC)C(=O)N1CCC[C@H]1C=N2,-15.4% (active),15.2%,14.1%,8.34% (active),16%,20.3%,-57.9% (active),-11.9% (active),-2.23% (active),78.6%
COc1ccc(-c2cc(C(=O)N3N=C(c4ccc(N)cc4)CC3c3ccc(Cl)cc3)c3ccccc3n2)cc1 (stereo not given),14.5%,16.2%,14.2%,51.6%,59.6%,21.6%,43.9%,3.86% (active),16.4%,25.5%
O=S(=O)(NCCNc1nccc(-c2c(-c3ccc(F)c(O)c3)nc3sccn23)n1)c1ccc(Cl)cc1,9.79% (active),-11.1% (active),22.3%,93.1%,32.5%,39.3%,30.3%,45.4%,31.4%,28.5%
Cc1cc2oc(/C=C/c3ccccc3)cc(=O)c2c(C)c1Cl,78.3%,94%,100%,104%,99%,96.3%,109%,108%,119%,97.8%
CN(C)c1ccc(CNCCO)cc1,108%,84.6%,90.6%,67.6%,112%,71.4%,107%,104%,96%,103%
COc1cc(C=Nc2oc(-c3ccccc3)c(-c3ccccc3)c2C#N)cc(CN2CCCC2)c1O,80.9%,100%,107%,102%,95.5%,111%,92%,105%,90.2%,104%
COCCn1cc(-c2nc(-c3cc4cccnc4n3C)cs2)c2ccccc21,10.1%,55.7%,39%,49%,25.1%,58.7%,43.7%,31.5%,61.5%,13.3%
N[C@@H]1CCC[C@H]1NCCCCN1C(=O)c2cccc3cc([N+](=O)[O-])cc(c23)C1=O,4.54% (active),41.4%,32.5%,72.5%,36.6%,34%,25.6%,45.6%,64.7%,73.4%
